The source made the active and inactive calls. How the source made its calls: active means hit-call score of the fitted dose curve at least 0.9, where 1 is the maximum; inactive means score below 0.9.
Read-out: MicroRNA 122 (MIR122), gene 406906
Assay: LTEA_HepaRG_MIR122: Life Technologies and Expression Analysis (LTEA) Assay for MicroRNA 122 (MIR122) using HepaRG (AID 2283516)
Conditions: mRNA level, 48 h; actives raise or lower the signal
Protocol: LTEA_HepaRG is a cell based, multiplexed-readout assay that uses HepaRG, a human liver cell line, with measurements taken at 48 hours after chemical dosing on a 96-well plate.LTEA_HepaRG_MIR122 is one of 102 assay component(s) measured in the LTEA HepaRG cell culture assay. It is a marker of MicroRNA.Data from the assay component LTEA_HepaRG_MIR122 was analyzed into 1 endpoint. This assay endpoint, LTEA_HepaRG_MIR122, was analyzed with bidirectional fitting relative to DMSO as the negative control and baseline of activity. Using a type of inducible reporter, measures of mRNA induction for gain or loss-of-signal activity can be used to understand regulation of transcription factor activity. To generalize the intended target to other relatable targets, this assay endpoint is annotated to the microrna intended target family, where the subfamily is post-transcriptional regulation.
A total of 1060 chemcials from the ToxCast library were tested in eight-point concentration-response experiments. Cell culture and cytotoxicity assays were conducted at Thermo Fisher Scientific's Custom Services facility (Madison, WI). A single lot of human HepaRG cells (Thermo Fisher Scientific, Frederick, MD) was used for the cell culture experiments. 96-well format collagen type I coated plates of human HepaRG cells were prepared using established methods. Briefly, cryopreserved HepaRG cells were thawed, plated at a density of approximately 100,000 cells/well in HepaRG Thaw, Plate, and General Purpose media (HPRG770, Thermo Fisher Scientific), and incubated for 48 hours. 0.5% DMSO was selected as vehicle control to balance the requisite need of DMSO in HepaRG cultures to maintain differentiation (for example, baseline metabolism, proportions of hepatocytes vs. cholangiocytes), while enabling further hepatic receptor pathway activation (for example, PXR and CAR) in response to chemical exposure. 48 hours after plating, the culture medium was replaced with HepaRG Serum-Free Incudtion Media. Cells were exposed to each test chemical in duplicate and maintained in CO2 incubators for another 48 hours. Chemical plates were thawed to room temperature and 200x concentrations of treatment groups were prepared. 8-point conentration-reponse curves were made with the highest exposure at 100 uM, followed by half-log dilutions, all in 0.5% DMSO. Each test plate contained variouse controls, induction positive controls (1mM phenobarbital), cytotoxicity positive controls ([…] aflatoxin B1), vehicle controls (0.5% DMSO), and total lysis controls (0.5% DMSO). Cell morphology images were taken using an Essen IncuCyte FLR automated microscope, with six 96-well plates imaged in about 24 minutes. Images were captured and exported and JPEG files. Spent culture media was transfered to black-well plates for the LDH assay, and remaining media was sorted at -80 C for later use. Cells were treated with RLT buffer and frozen until shipped for gene expression analysis. Total RNA was isolated from the cell suspension in 75 uL of Buffer RLT (Qiagen, Germantown, MD 20874) by Quintiles/Expression Analysis (Durham, NC) using a custom isolation procedure. Total RNA from each plate well was transferred to a preamplification plate. Fluidigm's 96.96 Dynamic ArrayTM (Fluidigm, Amsterdam, the Netherlands) technology was used for gene expression analyses by quantitative reverse transcription polymerase chain reaction (qRT-PCR, performed by Quintiles/Expression Analysis, Durham, NC)89. Standard TaqManTM Assays (Applied Biosystems/ThermoFisher Scientific, Foster City, CA) were used to assess the expression of 93 genes selected based on their selectivity and sensitivity to important hepatic receptors known to be modulated by environmental chemicals; importance in human hepatocyte functionality; and hepatotoxicity. […]

SMILES | AC50 | outcome
CN(C[C@@H](CC[N+]12CCC(C3CCCCC3)(CC1)CC2)c1ccc(Cl)c(Cl)c1)C(=O)c1cc(C(F)(F)F)cc(C(F)(F)F)c1 | 12.7 µM (active) | –
CC/C(=C(/CC)c1ccc(O)cc1)c1ccc(O)cc1 | – | inactive
CCCCOC(=O)CC(CC(=O)OCCCC)(OC(C)=O)C(=O)OCCCC | – | inactive
NCc1cccc(C2CCN(C(=O)c3ccc(C#Cc4ccccc4F)o3)CC2)c1 | 97.8 µM (active) | –
CC[C@@H]1C[C@H](N(Cc2cc(C(F)(F)F)cc(C(F)(F)F)c2)C(C)=O)c2cc(C(F)(F)F)ccc2N1C(=O)OC(C)C | – | inactive
Cc1cc(F)ccc1-c1cc(N2CC[C@@H](O)[C@H]2CO)ncc1N(C)C(=O)C(C)(C)c1cc(C(F)(F)F)cc(C(F)(F)F)c1 | 9.28 µM (active) | –
OCCO | – | inactive
O=c1ccc2ccccc2o1 | – | inactive
CC[C@H](NC(=O)c1cc(F)ccc1NS(=O)(=O)c1cccc2cccnc12)c1ccccc1 | 47.8 µM (active) | –
Cc1cccc2ccccc12 | – | inactive
CC(C)(c1cc(Br)c(O)c(Br)c1)c1cc(Br)c(O)c(Br)c1 | – | inactive
O=C(O)Cc1cc(I)c(Oc2ccc(O)c(I)c2)c(I)c1 | – | inactive
Oc1ccccc1 | – | inactive
CC(=O)N1CCN(c2ccc(OC[C@H]3CO[C@](Cn4ccnc4)(c4ccc(Cl)cc4Cl)O3)cc2)CC1 | 13.3 µM (active) | –
CN1C(=O)CC[C@H]1c1cccnc1 | – | inactive
C[C@]12CC[C@@H]3c4ccc(O)cc4CC[C@H]3[C@@H]1CC[C@H]2O | – | inactive
O=C1c2ccccc2C(=O)N1CCc1noc(-c2ccc(CN3CCCCCC3)s2)n1 | – | inactive
COc1ccc2cc(S(=O)(=O)N[C@H](CC(=O)N[C@H](Cc3ccc(CN4[C@H](C)CCC[C@@H]4C)cc3)C(=O)N(C)C(C)C)c3ccc4c(c3)OCO4)ccc2c1 | 11.4 µM (active) | –
O=C(O)Cn1c(=O)n(Cc2ccc(Br)cc2F)c(=O)c2ccc(Cl)cc21 | – | inactive
CCCCOC(=O)c1ccc(O)cc1 | – | inactive

SMILES | AC50 | outcome
Oc1ccc2ccccc2c1 | – | inactive
CC(C)(O)c1ccc(CNC(=O)c2cccnc2Oc2ccc3nonc3c2)cc1 | – | inactive
NC(=O)c1nc(-c2cccc(-c3cc(F)ccc3OCC(F)(F)C(F)(F)F)c2)n[nH]1 | – | inactive
CC(C)(C)c1cc(/C=C2\SC(N)=NC2=O)cc(C(C)(C)C)c1O | 94.3 µM (active) | –
O=C(O)c1ccccc1C(=O)OCc1ccccc1 | – | inactive
O=C1O[C@H]([C@@H](O)CO)C(O)=C1O | – | inactive
Cc1cn([C@H]2C[C@H](N=[N+]=[N-])[C@@H](CO)O2)c(=O)[nH]c1=O | – | inactive
c1ccc2ccccc2c1 | – | inactive
CCN(CC)C(=O)c1cc(S(=O)(=O)Cc2ccccc2)c(N2CCC(c3ccccc3)CC2)cc1N(CC)CCN(C)C | 30.5 µM (active) | –
CCN(Cc1cccc(S(=O)(=O)O)c1)c1ccc(C(=C2C=CC(=[N+](CC)Cc3cccc(S(=O)(=O)O)c3)C=C2)c2ccccc2S(=O)(=O)[O-])cc1 | – | inactive
OC12N=C(c3ccccc3)SC1Cc1cc(Cl)ccc12 (stereo not given) | 12.1 µM (active) | –
O=C(Nc1ccc(Cl)cc1)Nc1ccc(Cl)c(Cl)c1 | – | inactive
CCCCCCCCCCCC[N+](C)(C)C | 75 µM (active) | –
CCCCCc1ccc(N)cc1 | – | inactive
Cc1oc2c(NC(=O)c3c(Cl)cccc3Cl)cccc2c1C(C)(C)O | 38.6 µM (active) | –
O=c1[nH]sc2ccccc12 | – | inactive
Clc1cc(Cl)c2c(c1)N=C1CCCCCN1C2 | – | inactive
c1ccc(C[n+]2cccc3ccccc32)cc1 | 22.5 µM (active) | –
COCC(C)OCC(C)OCC(C)O (stereo not given) | – | inactive
CN(C)c1ccc(C(=C2C=CC(=[N+](C)C)C=C2)c2ccc(N(C)C)cc2)cc1 | 6.78 µM (active) | –
